# In the supplement of paper PMC11732987, “Enantioselective OTUD7B fragment discovery through chemoproteomics screening and high-throughput optimisation” (Communications Chemistry, 2025):
# A number with no mark means an inactive call.
# Assays:
# Assay in all cases: log2 ratio of Biotin-Ahx-Ub-VS probe labelling (fragment/DMSO); higher = less target engagement (more negative = stronger competition), active = hit call of the paper (q ≤ 0.05, log2 ratio ≤ -1)
# Conditions in all cases: compound concentration: 200 uM; treatment time: 3 h
# OTUD6B = target: T1, OTUD6B (UniProt Q8N6M0)
# T1 sequence (whole entry): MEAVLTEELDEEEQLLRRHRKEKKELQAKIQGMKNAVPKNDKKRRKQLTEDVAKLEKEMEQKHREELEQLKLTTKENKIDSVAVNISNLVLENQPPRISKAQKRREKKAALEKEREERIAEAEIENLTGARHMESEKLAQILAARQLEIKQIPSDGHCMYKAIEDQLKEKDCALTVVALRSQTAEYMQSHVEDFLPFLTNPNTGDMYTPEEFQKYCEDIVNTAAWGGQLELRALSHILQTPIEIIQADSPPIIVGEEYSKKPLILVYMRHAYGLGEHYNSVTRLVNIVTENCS
# Summary of the method: (§1)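 Global-median-normalised Spectronaut label-free quantities were compared by unpaired t-test, and values are average log2 ratios of fragment over vehicle. Only proteins with ≥2 unique peptides were used. HEK293T lysate (495 µg per sample) was treated in triplicate with fragment at 200 µM or vehicle for 3 h and then with Biotin-Ahx-Ub-VS at 0.5 µM final for 1 h. Labelled DUBs were then NeutrAvidin-enriched, digested with LysC and trypsin, and run by diaPASEF LC-MS/MS.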
# OTUD7B = target: T2, OTUD7B (UniProt Q6GQQ9)
# T2 sequence (whole entry): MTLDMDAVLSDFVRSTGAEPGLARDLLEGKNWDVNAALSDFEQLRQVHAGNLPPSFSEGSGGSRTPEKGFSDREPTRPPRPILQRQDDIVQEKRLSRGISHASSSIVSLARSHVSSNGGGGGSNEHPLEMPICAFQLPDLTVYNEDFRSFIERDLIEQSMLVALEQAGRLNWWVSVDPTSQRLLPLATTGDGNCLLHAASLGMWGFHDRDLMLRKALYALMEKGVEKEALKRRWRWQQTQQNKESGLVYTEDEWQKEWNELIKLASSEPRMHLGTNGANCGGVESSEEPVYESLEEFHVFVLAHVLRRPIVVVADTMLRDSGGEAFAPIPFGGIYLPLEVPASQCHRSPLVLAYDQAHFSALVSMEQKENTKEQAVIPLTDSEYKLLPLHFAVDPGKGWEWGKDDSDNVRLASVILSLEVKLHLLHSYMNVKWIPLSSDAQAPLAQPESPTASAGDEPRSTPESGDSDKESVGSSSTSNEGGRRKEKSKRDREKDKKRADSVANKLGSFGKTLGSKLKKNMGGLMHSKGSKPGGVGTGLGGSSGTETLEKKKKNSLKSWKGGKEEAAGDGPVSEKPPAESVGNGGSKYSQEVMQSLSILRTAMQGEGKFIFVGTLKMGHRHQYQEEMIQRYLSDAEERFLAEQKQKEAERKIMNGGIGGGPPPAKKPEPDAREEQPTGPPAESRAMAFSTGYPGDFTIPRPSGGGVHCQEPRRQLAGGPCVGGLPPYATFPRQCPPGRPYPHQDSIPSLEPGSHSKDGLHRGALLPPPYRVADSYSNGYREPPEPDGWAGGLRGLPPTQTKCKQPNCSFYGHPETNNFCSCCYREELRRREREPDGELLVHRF
# Summary of the method: as §1
# PRPF8 = PRPF8 (UniProt Q6P2Q9)
# Summary of the method: as §1
# PSMD7 = target: T3, PSMD7 (UniProt P51665)
# T3 sequence (whole entry): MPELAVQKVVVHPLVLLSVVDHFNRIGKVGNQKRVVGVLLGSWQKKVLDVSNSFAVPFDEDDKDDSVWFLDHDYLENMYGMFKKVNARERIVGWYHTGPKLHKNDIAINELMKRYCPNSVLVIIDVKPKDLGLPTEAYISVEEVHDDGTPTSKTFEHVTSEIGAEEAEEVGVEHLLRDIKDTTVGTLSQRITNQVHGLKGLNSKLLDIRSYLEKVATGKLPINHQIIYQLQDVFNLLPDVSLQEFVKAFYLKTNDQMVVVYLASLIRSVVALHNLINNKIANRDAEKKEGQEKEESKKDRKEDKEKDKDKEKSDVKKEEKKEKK
# Summary of the method: as §1
# UCHL1 = UCHL1 (UniProt P09936)
# Sequence of UCHL1 (P09936 whole entry, looked up): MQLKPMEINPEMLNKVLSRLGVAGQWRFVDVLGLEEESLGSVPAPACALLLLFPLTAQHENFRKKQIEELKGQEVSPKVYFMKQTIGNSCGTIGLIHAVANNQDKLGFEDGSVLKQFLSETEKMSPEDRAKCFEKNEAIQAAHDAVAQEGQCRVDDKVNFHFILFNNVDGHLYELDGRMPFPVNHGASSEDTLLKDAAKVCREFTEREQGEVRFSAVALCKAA
# Summary of the method: as §1
# UCHL3 = target: T4, UCHL3 (UniProt P15374)
# T4 sequence (whole entry): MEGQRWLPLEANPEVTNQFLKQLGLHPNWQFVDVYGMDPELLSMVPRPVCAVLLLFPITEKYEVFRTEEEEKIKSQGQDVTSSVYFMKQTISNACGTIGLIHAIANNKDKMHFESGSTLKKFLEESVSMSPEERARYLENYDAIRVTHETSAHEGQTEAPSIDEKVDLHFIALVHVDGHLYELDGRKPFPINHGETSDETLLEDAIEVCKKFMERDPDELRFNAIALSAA
# Summary of the method: as §1
# UCHL5 = target: T5, UCHL5 (UniProt Q9Y5K5)
# T5 sequence (whole entry): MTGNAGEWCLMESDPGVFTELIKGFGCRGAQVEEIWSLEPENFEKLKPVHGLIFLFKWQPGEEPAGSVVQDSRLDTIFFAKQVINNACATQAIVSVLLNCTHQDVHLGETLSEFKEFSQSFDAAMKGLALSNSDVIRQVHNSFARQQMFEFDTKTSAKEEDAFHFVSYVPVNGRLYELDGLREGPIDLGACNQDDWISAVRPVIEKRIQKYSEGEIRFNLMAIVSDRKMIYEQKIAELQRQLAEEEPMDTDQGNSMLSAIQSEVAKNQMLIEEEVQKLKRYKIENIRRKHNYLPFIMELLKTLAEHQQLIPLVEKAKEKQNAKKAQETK
# Summary of the method: as §1
# USP10 = USP10 (UniProt Q14694)
# Sequence of USP10 (Q14694 whole entry): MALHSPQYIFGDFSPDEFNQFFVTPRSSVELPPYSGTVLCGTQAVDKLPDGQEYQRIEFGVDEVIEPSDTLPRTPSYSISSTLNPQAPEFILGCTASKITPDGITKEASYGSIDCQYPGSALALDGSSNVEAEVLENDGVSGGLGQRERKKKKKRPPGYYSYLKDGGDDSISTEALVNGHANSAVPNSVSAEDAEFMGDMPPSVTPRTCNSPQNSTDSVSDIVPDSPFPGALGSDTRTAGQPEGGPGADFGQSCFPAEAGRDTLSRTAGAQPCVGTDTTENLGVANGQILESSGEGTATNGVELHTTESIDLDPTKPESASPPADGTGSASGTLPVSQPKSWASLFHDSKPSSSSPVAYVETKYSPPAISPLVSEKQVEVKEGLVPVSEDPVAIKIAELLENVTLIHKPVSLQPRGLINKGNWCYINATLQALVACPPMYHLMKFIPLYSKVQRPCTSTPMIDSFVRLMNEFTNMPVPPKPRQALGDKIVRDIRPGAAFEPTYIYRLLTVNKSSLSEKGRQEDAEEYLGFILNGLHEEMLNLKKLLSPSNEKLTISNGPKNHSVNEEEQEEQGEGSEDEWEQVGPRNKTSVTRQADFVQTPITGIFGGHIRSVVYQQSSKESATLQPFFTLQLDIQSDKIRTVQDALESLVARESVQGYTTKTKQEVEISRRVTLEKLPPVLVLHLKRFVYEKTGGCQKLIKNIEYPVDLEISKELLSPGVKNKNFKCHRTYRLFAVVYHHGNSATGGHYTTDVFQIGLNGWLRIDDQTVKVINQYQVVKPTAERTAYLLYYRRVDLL
# Summary of the method: as §1
# USP15 = target: T6, USP15 (UniProt Q9Y4E8)
# T6 sequence (whole entry): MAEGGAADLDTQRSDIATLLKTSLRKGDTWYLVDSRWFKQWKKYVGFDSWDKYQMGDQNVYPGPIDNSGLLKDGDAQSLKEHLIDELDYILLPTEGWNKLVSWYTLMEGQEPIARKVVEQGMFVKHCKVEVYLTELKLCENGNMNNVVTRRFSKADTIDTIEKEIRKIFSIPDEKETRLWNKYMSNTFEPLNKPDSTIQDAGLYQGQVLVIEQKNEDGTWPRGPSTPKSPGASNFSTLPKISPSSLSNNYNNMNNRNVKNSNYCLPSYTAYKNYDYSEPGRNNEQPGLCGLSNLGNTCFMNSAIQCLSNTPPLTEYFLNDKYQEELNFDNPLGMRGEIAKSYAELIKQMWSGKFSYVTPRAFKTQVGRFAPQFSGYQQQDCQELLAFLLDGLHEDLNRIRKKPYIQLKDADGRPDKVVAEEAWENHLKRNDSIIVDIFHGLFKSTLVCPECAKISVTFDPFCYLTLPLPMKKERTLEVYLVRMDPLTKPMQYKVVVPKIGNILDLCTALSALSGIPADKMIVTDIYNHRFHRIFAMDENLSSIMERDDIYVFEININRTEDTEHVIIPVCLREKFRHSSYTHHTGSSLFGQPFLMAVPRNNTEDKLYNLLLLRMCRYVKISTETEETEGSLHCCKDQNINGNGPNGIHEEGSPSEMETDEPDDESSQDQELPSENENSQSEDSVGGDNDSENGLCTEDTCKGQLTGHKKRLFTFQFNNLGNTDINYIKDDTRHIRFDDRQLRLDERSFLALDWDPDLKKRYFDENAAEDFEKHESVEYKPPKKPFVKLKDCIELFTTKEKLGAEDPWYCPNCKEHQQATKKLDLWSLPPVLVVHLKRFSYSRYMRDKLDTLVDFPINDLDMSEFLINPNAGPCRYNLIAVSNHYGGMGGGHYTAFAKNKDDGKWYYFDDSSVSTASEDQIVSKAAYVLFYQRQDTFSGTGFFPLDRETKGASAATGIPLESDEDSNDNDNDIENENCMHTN
# Summary of the method: as §1
structure (smiles),measurement,setting,value
Cc1noc(N2CCN(C(=O)CCl)CC2)n1.Cl,log2 ratio of Biotin-Ahx-Ub-VS probe labelling,OTUD6B,-0.229
same,log2 ratio of Biotin-Ahx-Ub-VS probe labelling,OTUD7B,-0.413
same,log2 ratio of Biotin-Ahx-Ub-VS probe labelling,PRPF8,-0.079
same,log2 ratio of Biotin-Ahx-Ub-VS probe labelling,PSMD7,0.128
same,log2 ratio of Biotin-Ahx-Ub-VS probe labelling,UCHL1,-1.52 (active)
same,log2 ratio of Biotin-Ahx-Ub-VS probe labelling,UCHL3,0.0214
same,log2 ratio of Biotin-Ahx-Ub-VS probe labelling,UCHL5,-0.188
same,log2 ratio of Biotin-Ahx-Ub-VS probe labelling,USP10,-0.076
same,log2 ratio of Biotin-Ahx-Ub-VS probe labelling,USP15,-0.285
